Measured values taken from PubChem BioAssay (NCI).
This is part of a sample that, as a whole, favours compounds with a hit. Of some 83,000 tested, about 20% had one in any assay.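 Testing used 96-well plates and a 48-hour single-concentration exposure. Example: -40 means 40% of the starting cells died.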 Activity calls are given as the source filed them.

test system: HCT-15 colon; assay: NCI-60 one-dose screen, 48 h (100 = growth as untreated, 0 = no growth, -100 = all killed); settings: 10 µM unless noted
Method: Growth inhibition of the HCT-15 human tumor cell line is measured as a screen for anti-cancer activity. Cells are grown in 96 well plates and exposed to the test compound for 48 hours. Compounds are tested at a single concentration, which is 10^-5 M for most compounds. The reported endpoint is percent growth (GI% or GIPRCNT), where numbers from 0 - 100% represent growth inhibition, and numbers from -100% - 0 represent cell death. For example, a value of 40 represents 60% growth inhibition. A value of 0 means no net growth occurred over the course of the experiment. A value of -40 indicates 40% of cells at the beginning of the experiment died by the end of the experiment. A value of -100 means all cells are dead at the end of the experiment.
NCI-60 Human Tumor Cell Lines Screen was performed using the standard one-dose NCI protocol, which is described in more detail at https://dtp.cancer.gov/discovery_development/nci-60/default.htm.
Compounds with GIPRCNT values below 10 were considered active. Activity score was based on GIPRCNT using the following formula: […]
Score is 0 for GIPRCNT values of 100 or above, 50 for GIPRCNT values of 0, and 100 for GIPRCNT values of -100.

Compound | growth
O=C(CCl)Nc1ccccc1SCc1cc(Cl)cc2c1OCOC2 | 88.5% (inactive)
Nc1ncnc2c1ncn2C1OC(CO)C2OC21 (stereo not given) | 108% (inactive)
CC(C)C(=O)OCCOc1ccc(C(C)(C)C)cc1 | 100% (inactive)
CCOC(=O)C(C#N)=C1CCN(C)CC1 | 99.5% (inactive)
CCC(=O)Oc1ccc2ccccc2c1 | 104% (inactive)
Cc1ccc(S(=O)(=O)Oc2ccc3sc4c(CO)ccc(NCCN(C)C)c4c(=O)c3c2)cc1 | -93.8% [100 µM] (active)
COC(=O)Cc1cc(COC(C)=O)ccc1C | 106% (inactive)
CC1CC2C3CCC4=CC(=O)CCC4(C)C3CCC2(C)C1(O)C(=O)CO (stereo not given) | 106% (inactive)
Cc1onc(-c2c(F)cccc2Cl)c1-c1ncc(-c2ccc(Br)cc2)o1 | 17.7% (inactive)
C=COC(=O)C(C)(C)C | 102% (inactive)
Clc1ncnc2nc[nH]c12 | 96.4% (inactive)
C1Cc2onc(-c3noc4c3CCC4)c2C1 | 105% (inactive)
COc1cc(OC)c2cc(C(=O)c3ccc(C#N)cc3)c(=O)oc2c1 | 105% (inactive)
CCOC(=O)c1cc(Cl)c(O)c(Cl)c1 | 104% (inactive)
CC(C)OCC(CCl)OC(=O)Nc1ccccc1 (stereo not given) | 108% (inactive)
CCCCCCCCNC(=O)C(C)C | 106% (inactive)
COc1ccc(C)cc1NC(=O)SC(C)C | 102% [100 µM] (inactive)
COC(=O)C1=C(C)C(=O)CC1 | 121% (inactive)
COc1ccc(-c2csc(NC(=O)Nc3nc(-c4ccc(OC)cc4)cs3)n2)cc1 | 86.5% (inactive)
Cc1cc2c3ccc(C)[n+](C)c3ccc2n1C | 104% (inactive)

Compound | growth
CCOC(=O)N[C@H]1CCc2cc(OC)c(OC)c(OC)c2-c2ccc(SC)c(=O)cc21 | 7.82% (active)
Cc1ccc(OC(=O)c2ccccc2)cc1 | 118% (inactive)
CSc1cnc2ccccc2n1 | 104% (inactive)
NC(CO)(CO)c1ccccc1 | 97.2% (inactive)
C=C1CC2(OC1=O)C(=O)N(C)c1ccc(I)cc12 (stereo not given) | -53.7% (active)
NC(=O)N1CCOCC1 | 106% (inactive)
C=C1C(=O)C2CCN1CC2 | 105% (inactive)
Oc1cccc(CNC2CCCCC2)c1 | 105% (inactive)
Cc1ccc(/C=N/NC(N)=S)s1 | 109% (inactive)
O=C(O)CC1=CCCCC1 | 98.1% (inactive)
CCN1CCCC(N2c3ccccc3Sc3ccccc32)C1 (stereo not given) | 102% (inactive)
COc1ccc(C(=O)C(=O)c2ccccc2)cc1 | 91.9% (inactive)
COc1cc(CC#N)c([N+](=O)[O-])cc1OC | 116% (inactive)
C#CC(O)c1ccccc1 (stereo not given) | 103% (inactive)
CC(=O)OC(C)c1cccc(C#N)c1 (stereo not given) | 105% (inactive)
C#CCSc1nnnn1-c1ccccc1 | 54.1% (inactive)
N=C(N)c1nn(C2OC(CO)C(O)C2O)c2nc[nH]c(=O)c12 (stereo not given) | 0.318% (active)
O=Cc1ccc(O)c(O)c1 | 103% (inactive)
C[C@H](CCC[C@H](C)OS(=O)(=O)c1ccccc1)OS(=O)(=O)c1ccccc1 | 101% (inactive)
N#Cc1ccc2nc[nH]c2c1 | 106% (inactive)
